The values below come from PubChem BioAssay (NCATS).

Inconclusive results are not listed. A number with no mark means an inactive call. Calls of active or inactive are those of the source. Calls come from the whole dose curve; as a rule, active = well fitted inhibition curve with a large enough effect; inconclusive = small, poorly fitted or top-dose-only effect; inactive = flat fitted curve, though single readings scatter. *1 amine or outer side, *2 acyl side, *3 side chain or, on linkers, in order; H or OH if unused. Where a SMILES comes first, the peptide text is derived from it. Bridges are numbered along the chain shown (N, C = ends). [ ]: non-standard residue; d: D form. The star is where a group is joined. X11 = NC1=N[C@@H](O)C[C@H]([C@H](N[*:1])C(=O)[*:2])N1; ΔAla(Z-3-ureido) = NC(=O)N/C=C(\N)C(=O)O; β3hOrn = NCCC[C@H](N)CC(=O)*; Dap = NC[C@H](N)C(=O)O

In assay [1] the target is Glutathione peroxidase 1 (Homo sapiens) (UniProt P07203). Briefly: Primary qHTS Assay for Inhibitors of Recombinant Selenoprotein Glutathione Peroxidase 1 (GPX1) (AID 1845191). The method, boiled down:
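GR-coupled readout: NADPH consumption tracked by fluorescence, ex 340/em 450 nm, at t=0 and after 15 min at RT. Final mix 10 nM GPX1, 1 mM GSH, 0.5 mM CHP, 0.5 mM NADPH, 100 nM GR, 0.01% BSA, following 30 min enzyme–compound preincubation.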
For orientation: Quantitative high-throughput screening tests each substance at several concentrations.

Assay [2] has as its target Phospholipid hydroperoxide glutathione peroxidase GPX4 (Homo sapiens) (UniProt P36969). Nature of the assay: Primary qHTS Assay for Inhibitors of Recombinant Selenoprotein Glutathione Peroxidase 4 (GPX4) (AID 1845192). For activity change, negative = inhibition: series mostly up to about 50 µM. Put shortly:
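Steps: GPX4 plus compound, 30 min RT; add GR/GSH/NADPH master mix; start with cumene hydroperoxide; read 340/450 nm fluorescence at 0 and 15 min. Finals were 200 nM GPX4, 1 mM GSH, 0.5 mM CHP, 0.5 mM NADPH, 100 nM GR.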
% is set by controls: 0 for no effect and ±100 for the full control effect; potency is the fitted concentration of half-maximal effect.
Note: nearly all actives have a fitted effect of over 65% in size.

Sequence of Glutathione peroxidase 1 (Homo sapiens) (P07203 whole entry, looked up): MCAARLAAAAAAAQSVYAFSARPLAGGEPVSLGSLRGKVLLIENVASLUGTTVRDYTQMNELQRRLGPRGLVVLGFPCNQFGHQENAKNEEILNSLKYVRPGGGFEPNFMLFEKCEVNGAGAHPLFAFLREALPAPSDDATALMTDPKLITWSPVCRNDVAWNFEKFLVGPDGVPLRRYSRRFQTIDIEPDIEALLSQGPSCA
Sequence of Phospholipid hydroperoxide glutathione peroxidase GPX4 (Homo sapiens) (P36969 whole entry, looked up): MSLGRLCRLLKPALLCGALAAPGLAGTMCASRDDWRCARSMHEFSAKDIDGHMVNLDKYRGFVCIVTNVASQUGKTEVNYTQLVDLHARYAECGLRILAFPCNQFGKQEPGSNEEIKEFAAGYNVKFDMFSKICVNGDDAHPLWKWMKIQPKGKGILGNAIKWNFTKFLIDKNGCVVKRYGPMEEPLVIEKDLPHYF

Consider `CC(OC(=O)OC1CCCCC1)OC(=O)C1=C(CSc2nnnn2CCN(C)C)CS[C@@H]2[C@H](NC(=O)Cc3csc(N)n3)C(=O)N12` (some centres not stated), for which the values for the Potency in assay [1] and in assay [2] were 7.18 µM (active) and 8.91 µM (active), respectively.

As for `COc1cc(/C=C\C(=O)N2CCN(CC(=O)N3CCCC3)CC2)cc(OC)c1OC`, the Potency result in assay [1] and in assay [2] was “inactive” in each case.

Regarding `CCCCCCCCCCCCCCCC(=O)OCC=C(C)C=CC=C(C)C=CC1=C(C)CCCC1(C)C`, the Potency result in assay [1] and in assay [2] was “inactive” each time.

As for `CCC(=C(CC)c1ccc(OP(=O)(O)O)cc1)c1ccc(OP(=O)(O)O)cc1`, in assay [1], the activity, negative = inhibition is 1.38% [at 0.4 µM]. Further, in assay [2], the activity change, negative = inhibition was 1.61% [at 0.409 µM].

In the case of `C=C[C@]1(C)C[C@@H](OC(=O)CSC2C[C@H]3CC[C@@H](C2)N3C)C2(C)[C@H](C)CCC3(CCC(=O)[C@H]32)[C@@H](C)[C@@H]1O` (some centres not stated), the Potency entry in assay [1] and in assay [2] was “inactive” throughout.

On to `[2H]C([2H])([2H])C(O)(CCO[C@@H](C)[C@H]1CC[C@H]2/C(=C/C=C3\C[C@@H](O)C[C@H](O)C3=C)CCC[C@]12C)C([2H])([2H])[2H]`, for which the Potency result in assay [1] and in assay [2] was “inactive” throughout.

In the case of `CNCC(=O)OCc1cccnc1N(C)C(=O)OC(C)[n+]1cnn(C[C@](O)(c2cc(F)ccc2F)[C@@H](C)c2nc(-c3ccc(C#N)cc3)cs2)c1` (some centres not stated), the Potency result in assay [1] and in assay [2] was “inactive” in each case.

As for `O=C(O)CSc1nnc(Br)n1-c1ccc(C2CC2)c2ccccc12`, the Potency result in assay [1] and in assay [2] was “inactive” throughout.

For the molecule `NCCC[C@H](N)CC(=O)N[C@H]1CNC(=O)[C@H]([C@H]2C[C@H](O)N=C(N)N2)NC(=O)/C(=C/NC(N)=O)NC(=O)[C@H](CO)NC(=O)[C@H](CO)NC1=O` (β3hOrn-[Dap]SS[ΔAla(Z-3-ureido)][X11]; lactam 1-C), the Potency entry in assay [1] and in assay [2] was “inactive” throughout.

As to `CC(=O)O[C@]1(C(C)=O)CC[C@H]2[C@@H]3C=C(C)C4=CC(=O)CC[C@@H]4[C@H]3CC[C@@]21C`, the Potency result in assay [1] and in assay [2] was “inactive” throughout.

Take `OC[C@H]1O[C@H](O)[C@H](O)[C@@H](O)[C@@H]1O`: the Potency result in assay [1] and in assay [2] was “inactive” each time.

Take `C=CC1(C)CC(=O)C2(O)C(C)(O1)C(OC(C)=O)C(OC(=O)CCN(C)C)C1C(C)(C)CCC(O)C12C` (configuration not stated): the Potency entry in assay [1] and in assay [2] was “inactive” throughout.

In the case of `CC[C@@H]1CCN[C@H](C(=O)N[C@@H]([C@H]2O[C@H](SC)[C@H](O)[C@@H](O)[C@H]2O)[C@H](C)Cl)C1`, the Potency entry in assay [1] and in assay [2] was “inactive” in each case.

As to `CCC(=O)OCC(=O)[C@]1(OC(=O)CC)[C@H](C)C[C@H]2[C@H]3[C@H]([C@@H](O)C[C@@]21C)[C@@]1(C)C=CC(=O)C=C1C[C@H]3Cl`, the Potency entry in assay [1] and in assay [2] was “inactive” throughout.

For the molecule `C=Cc1c(C)c2cc3nc(c(CC(=O)N[C@@H](CC(=O)O)C(=O)O)c4nc(cc5[nH]c(cc1[nH]2)c(C)c5CC)C(C)=C4C(=O)O)[C@@H](CCC(=O)O)[C@@H]3C`, the Potency entry in assay [1] and in assay [2] was “inactive” throughout.

Consider `CCC[C@@H]1C[C@@H](C(=O)N[C@@H](C2O[C@H](SC)[C@H](O)[C@@H](O)[C@H]2O)[C@H](C)Cl)N(C)C1` (some centres not stated), for which the Potency entry in assay [1] and in assay [2] was “inactive” each time.

With `Cc1cc(CC(C)C[Si](C)(O[Si](C)(C)C)O[Si](C)(C)C)c(O)c(-n2nc3ccccc3n2)c1` (configuration not stated), the Potency result in assay [1] and in assay [2] was “inactive” in each case.

For the molecule `OC(CCN1CCCCC1)(c1ccccc1)C1CCCC1` (configuration not stated), the Potency entry in assay [1] and in assay [2] was “inactive” in each case.

With `O[C@@H]1[C@@H](O)[C@@H](O)OC[C@@H]1O`, the Potency result in assay [1] and in assay [2] was “inactive” throughout.

For `C=C1/C(=C/C=C2\CCC[C@]3(C)[C@@H]([C@H](C)CC[C@@H](O)C(C)C)CC[C@@H]23)C[C@@H](O)C[C@@H]1O`, in assay [1], the Potency entry was “inactive”. In addition, the Potency in assay [2] was 15.8 µM (active).

With `OB1OCc2cc(F)ccc21`, the Potency entry in assay [1] and in assay [2] was “inactive” in each case.

With `Cc1ccc(S(=O)(=O)O)cc1`, the Potency result in assay [1] and in assay [2] was “inactive” each time.

As to `CCC(CN)CC(C)CNCC(O)CNCC(CC)CC(CC)CN` (configuration not stated), the Potency result in assay [1] and in assay [2] was “inactive” in each case.

As to `CC[C@H]1OC(=O)[C@H](C)[C@@H](O[C@H]2C[C@@](C)(OC)[C@@H](O)[C@H](C)O2)[C@H](C)[C@@H](O[C@@H]2O[C@H](C)C[C@H](N(C)C)[C@H]2O)C(C)(O)C[C@@H](C)/C(=N\OCOCCOC)[C@H](C)[C@@H](O)[C@]1(C)O` (some centres not stated), the Potency entry in assay [1] and in assay [2] was “inactive” in each case.

Regarding `CSCC[C@H](N)C(=O)O`, the Potency entry in assay [1] and in assay [2] was “inactive” in each case.

Take `CCCCCCO[C@@H](C)c1cccc(-c2csc(NC(=O)c3cc(Cl)c(/C=C(\C)C(=O)O)c(Cl)c3)n2)c1OC`: the Potency result in assay [1] was “inactive”. Besides, the Potency in assay [2] is 2.51 µM (active).

With `O=C(OC[C@H]1O[C@@H](OC(=O)c2cc(O)c(O)c(O)c2)[C@H](O)[C@@H](OC(=O)c2cc(O)c(O)c(O)c2)[C@@H]1O)c1cc(O)c(O)c(O)c1`, the Potency entry in assay [1] and in assay [2] was “inactive” each time.

For `CO[C@H]1C[C@H](O[C@@H]2[C@H](C)O[C@H](O[C@@H]3/C(C)=C/C[C@@H]4C[C@@H](C[C@]5(C=C[C@H](C)[C@@H](C6CCCCC6)O5)O4)OC(=O)[C@@H]4C=C(C)C(O)[C@H]5OC/C(=C\C=C\[C@@H]3C)[C@]54O)C[C@@H]2OC)O[C@@H](C)[C@@H]1O` (some centres not stated), the Potency result in assay [1] and in assay [2] was “inactive” in each case.

As for `CN1CC(O)c2cc(N=NC(=N)N)c(O)cc21` (configuration not stated), the Potency result in assay [1] and in assay [2] was “inactive” in each case.

Regarding `C#C[C@]1(O)CC[C@H]2[C@@H]3CCC4=CC(=O)CCC4[C@H]3CC[C@@]21CC` (some centres not stated), the Potency result in assay [1] and in assay [2] was “inactive” in each case.

As to `CCCCCCCCCCCCCCCC(=O)OC1CCCn2c1nc(C)c(CCN1CCC(c3noc4cc(F)ccc34)CC1)c2=O` (configuration not stated), the Potency result in assay [1] and in assay [2] was “inactive” throughout.
